Measurements: ChEMBL document CHEMBL1961873, “Compounds: GSK PKIS; Assays: Nanosyn kinase panel” (2012)
Where “and” joins values, the source holds several entries; their conditions need not be identical. Equal entries are not always repeated.

Assays:
[1] = target: Protein kinase C gamma type (Homo sapiens) (UniProt P05129); settings: at 1 µM;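 further: each value is an averaged percent inhibition of the enzyme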
[2] = target: T1, Protein kinase C iota type (Homo sapiens) (UniProt P41743); settings: at 0.1 µM
T1 sequence (whole entry): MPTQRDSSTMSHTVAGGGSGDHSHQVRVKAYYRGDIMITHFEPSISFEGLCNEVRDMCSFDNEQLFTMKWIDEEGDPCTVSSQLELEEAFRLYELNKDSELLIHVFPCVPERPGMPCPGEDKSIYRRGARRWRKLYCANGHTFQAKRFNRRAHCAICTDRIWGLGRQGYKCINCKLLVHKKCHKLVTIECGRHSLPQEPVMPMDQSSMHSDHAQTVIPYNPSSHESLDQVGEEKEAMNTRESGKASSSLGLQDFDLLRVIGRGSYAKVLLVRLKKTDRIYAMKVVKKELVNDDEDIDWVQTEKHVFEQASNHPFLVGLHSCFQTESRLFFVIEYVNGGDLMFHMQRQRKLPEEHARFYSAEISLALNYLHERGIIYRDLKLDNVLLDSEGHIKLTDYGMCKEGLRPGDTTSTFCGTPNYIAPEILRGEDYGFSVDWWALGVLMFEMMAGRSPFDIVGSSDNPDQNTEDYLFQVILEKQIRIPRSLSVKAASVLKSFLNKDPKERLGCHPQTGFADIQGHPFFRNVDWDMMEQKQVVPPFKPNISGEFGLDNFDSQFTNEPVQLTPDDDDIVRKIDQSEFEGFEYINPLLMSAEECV

[3] = target: T1, Protein kinase C iota type (Homo sapiens); settings: at 1 µM
[4] = target: Protein kinase C theta type (Homo sapiens) (UniProt Q04759); settings: at 0.1 µM
[5] = target: Protein kinase C theta type (Homo sapiens) (UniProt Q04759); settings: at 1 µM
[6] = target: Protein kinase C beta type (Homo sapiens) (UniProt P05771); settings: at 0.1 µM
[7] = target: Protein kinase C beta type (Homo sapiens) (UniProt P05771); settings: at 1 µM
[8] = target: T2, Serine/threonine-protein kinase D1 (Homo sapiens) (UniProt Q15139); settings: at 0.1 µM
T2 sequence (whole entry): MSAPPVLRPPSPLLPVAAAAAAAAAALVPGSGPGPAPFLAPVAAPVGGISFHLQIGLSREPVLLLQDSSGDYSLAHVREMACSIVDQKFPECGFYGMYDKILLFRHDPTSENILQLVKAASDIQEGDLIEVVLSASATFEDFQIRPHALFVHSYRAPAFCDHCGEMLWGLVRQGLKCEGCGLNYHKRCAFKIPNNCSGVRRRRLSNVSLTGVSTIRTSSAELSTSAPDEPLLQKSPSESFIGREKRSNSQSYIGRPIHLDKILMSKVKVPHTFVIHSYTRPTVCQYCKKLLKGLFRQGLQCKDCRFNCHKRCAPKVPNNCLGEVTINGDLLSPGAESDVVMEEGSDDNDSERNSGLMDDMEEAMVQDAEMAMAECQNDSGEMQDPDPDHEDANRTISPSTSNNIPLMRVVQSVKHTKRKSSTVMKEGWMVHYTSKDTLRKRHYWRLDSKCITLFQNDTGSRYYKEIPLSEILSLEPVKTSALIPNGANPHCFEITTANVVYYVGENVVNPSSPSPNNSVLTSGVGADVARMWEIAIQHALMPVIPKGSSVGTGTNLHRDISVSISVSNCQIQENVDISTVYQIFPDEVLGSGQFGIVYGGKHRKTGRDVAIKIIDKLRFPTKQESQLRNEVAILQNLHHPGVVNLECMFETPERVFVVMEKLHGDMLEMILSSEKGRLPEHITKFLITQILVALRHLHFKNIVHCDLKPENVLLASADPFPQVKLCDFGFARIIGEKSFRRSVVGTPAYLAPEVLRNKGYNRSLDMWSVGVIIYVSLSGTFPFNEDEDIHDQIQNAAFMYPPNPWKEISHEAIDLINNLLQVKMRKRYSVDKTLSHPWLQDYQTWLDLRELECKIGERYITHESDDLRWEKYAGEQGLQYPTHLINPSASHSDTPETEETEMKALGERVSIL

[9] = target: T2, Serine/threonine-protein kinase D1 (Homo sapiens); settings: at 1 µM
[10] = target: T3, Serine/threonine-protein kinase D2 (Homo sapiens) (UniProt Q9BZL6); settings: at 0.1 µM
T3 sequence (whole entry): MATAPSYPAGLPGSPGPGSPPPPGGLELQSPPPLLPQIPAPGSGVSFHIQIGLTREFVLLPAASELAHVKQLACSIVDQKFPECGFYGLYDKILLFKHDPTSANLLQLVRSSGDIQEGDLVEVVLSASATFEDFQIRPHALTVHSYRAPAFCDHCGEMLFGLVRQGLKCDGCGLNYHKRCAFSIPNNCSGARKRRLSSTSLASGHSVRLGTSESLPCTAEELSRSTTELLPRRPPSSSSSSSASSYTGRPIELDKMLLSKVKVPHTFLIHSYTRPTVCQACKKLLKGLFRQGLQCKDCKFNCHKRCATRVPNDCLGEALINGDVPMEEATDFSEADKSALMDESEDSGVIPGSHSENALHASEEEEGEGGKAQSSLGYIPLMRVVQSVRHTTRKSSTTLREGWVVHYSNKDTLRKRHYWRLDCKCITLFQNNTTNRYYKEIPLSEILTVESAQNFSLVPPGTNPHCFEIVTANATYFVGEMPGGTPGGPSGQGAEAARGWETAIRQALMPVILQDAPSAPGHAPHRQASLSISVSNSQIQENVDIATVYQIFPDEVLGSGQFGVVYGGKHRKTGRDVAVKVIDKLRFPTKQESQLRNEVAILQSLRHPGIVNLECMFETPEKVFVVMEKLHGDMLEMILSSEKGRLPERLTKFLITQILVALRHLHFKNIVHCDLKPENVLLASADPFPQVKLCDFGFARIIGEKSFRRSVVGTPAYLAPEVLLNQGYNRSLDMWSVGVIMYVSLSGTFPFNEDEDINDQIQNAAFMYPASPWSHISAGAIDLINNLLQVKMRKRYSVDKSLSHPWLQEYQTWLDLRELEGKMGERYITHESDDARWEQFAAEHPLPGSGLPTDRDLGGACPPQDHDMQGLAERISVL

[11] = target: T3, Serine/threonine-protein kinase D2 (Homo sapiens); settings: at 1 µM
[12] = target: T4, Serine/threonine-protein kinase D3 (Homo sapiens) (UniProt O94806); settings: at 0.1 µM
T4 sequence (whole entry): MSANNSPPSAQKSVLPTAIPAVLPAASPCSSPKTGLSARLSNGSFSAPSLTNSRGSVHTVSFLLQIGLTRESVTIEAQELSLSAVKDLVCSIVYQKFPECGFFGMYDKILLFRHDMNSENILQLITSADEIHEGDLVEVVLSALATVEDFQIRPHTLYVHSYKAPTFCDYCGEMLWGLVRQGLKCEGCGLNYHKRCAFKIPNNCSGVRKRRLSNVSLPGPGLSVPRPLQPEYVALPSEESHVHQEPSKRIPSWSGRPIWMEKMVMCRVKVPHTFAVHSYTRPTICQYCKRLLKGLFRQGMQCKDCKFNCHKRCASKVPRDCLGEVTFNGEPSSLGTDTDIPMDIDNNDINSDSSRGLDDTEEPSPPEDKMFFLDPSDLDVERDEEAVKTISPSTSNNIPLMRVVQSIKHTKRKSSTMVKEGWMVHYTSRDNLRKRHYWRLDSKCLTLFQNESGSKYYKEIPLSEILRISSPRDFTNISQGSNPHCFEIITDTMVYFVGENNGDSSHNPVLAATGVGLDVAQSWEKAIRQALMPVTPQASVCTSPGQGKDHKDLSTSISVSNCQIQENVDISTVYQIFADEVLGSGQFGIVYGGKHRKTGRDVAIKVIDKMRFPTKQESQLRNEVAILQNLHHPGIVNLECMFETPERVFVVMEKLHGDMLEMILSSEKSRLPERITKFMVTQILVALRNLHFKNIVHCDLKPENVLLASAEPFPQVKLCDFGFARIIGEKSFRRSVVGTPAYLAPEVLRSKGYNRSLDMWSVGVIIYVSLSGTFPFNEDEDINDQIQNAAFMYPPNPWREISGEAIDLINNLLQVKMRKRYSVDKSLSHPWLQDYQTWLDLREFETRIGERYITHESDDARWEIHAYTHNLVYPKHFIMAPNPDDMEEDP

[13] = target: T4, Serine/threonine-protein kinase D3 (Homo sapiens); settings: at 1 µM
[14] = target: T5, cGMP-dependent protein kinase 1 (Homo sapiens) (UniProt Q13976); settings: at 0.1 µM
T5 sequence (whole entry): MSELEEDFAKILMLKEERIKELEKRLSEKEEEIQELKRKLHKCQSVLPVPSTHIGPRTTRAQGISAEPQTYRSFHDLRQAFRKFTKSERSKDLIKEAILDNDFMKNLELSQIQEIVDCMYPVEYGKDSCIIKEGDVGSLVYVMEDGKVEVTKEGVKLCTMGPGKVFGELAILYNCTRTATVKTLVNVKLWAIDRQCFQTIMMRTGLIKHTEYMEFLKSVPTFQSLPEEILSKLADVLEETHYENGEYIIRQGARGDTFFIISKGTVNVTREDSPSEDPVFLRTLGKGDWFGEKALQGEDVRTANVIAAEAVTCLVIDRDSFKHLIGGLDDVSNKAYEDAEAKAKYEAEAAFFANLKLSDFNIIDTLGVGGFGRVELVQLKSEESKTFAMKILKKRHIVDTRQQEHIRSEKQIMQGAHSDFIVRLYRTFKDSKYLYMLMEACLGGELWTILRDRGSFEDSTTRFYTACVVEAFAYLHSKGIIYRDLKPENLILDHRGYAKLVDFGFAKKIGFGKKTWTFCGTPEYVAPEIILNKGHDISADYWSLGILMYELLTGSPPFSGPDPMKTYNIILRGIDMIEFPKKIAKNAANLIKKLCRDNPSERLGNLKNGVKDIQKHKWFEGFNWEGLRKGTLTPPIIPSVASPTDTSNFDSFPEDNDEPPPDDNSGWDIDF

[15] = target: T5, cGMP-dependent protein kinase 1 (Homo sapiens); settings: at 1 µM
[16] = target: T6, cGMP-dependent protein kinase 2 (Homo sapiens) (UniProt Q13237); settings: at 0.1 µM
T6 sequence (whole entry): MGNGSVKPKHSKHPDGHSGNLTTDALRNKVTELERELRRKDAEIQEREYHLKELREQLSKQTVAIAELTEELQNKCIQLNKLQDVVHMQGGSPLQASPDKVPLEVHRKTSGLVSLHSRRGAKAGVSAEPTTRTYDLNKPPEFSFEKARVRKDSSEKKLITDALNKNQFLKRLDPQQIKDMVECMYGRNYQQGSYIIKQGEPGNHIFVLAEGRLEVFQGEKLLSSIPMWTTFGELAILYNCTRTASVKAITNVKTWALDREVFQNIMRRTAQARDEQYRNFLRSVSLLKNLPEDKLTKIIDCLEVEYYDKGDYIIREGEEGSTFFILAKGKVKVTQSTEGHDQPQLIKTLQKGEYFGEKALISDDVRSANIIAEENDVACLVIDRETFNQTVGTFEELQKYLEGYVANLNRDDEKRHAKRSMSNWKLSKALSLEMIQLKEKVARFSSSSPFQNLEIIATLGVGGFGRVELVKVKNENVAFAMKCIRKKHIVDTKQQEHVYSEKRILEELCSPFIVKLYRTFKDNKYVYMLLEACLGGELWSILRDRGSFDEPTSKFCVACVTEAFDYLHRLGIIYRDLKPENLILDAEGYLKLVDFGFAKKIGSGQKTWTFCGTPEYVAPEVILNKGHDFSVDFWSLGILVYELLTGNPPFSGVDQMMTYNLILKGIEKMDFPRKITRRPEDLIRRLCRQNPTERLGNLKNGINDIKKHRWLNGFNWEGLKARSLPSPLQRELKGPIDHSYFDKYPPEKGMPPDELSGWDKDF

[17] = target: T6, cGMP-dependent protein kinase 2 (Homo sapiens); settings: at 1 µM
[18] = target: T7, cAMP-dependent protein kinase catalytic subunit PRKX (Homo sapiens) (UniProt P51817); settings: at 0.1 µM
T7 sequence (whole entry): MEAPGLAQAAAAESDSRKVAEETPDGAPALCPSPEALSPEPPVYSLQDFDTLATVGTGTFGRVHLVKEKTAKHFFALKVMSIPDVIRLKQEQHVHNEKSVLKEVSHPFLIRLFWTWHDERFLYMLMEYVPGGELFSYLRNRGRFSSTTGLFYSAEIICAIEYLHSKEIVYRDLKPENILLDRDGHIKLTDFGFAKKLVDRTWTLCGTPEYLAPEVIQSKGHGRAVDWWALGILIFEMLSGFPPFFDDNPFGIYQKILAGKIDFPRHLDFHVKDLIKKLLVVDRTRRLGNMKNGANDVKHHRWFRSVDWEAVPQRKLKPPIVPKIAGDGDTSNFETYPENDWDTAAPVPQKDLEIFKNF

[19] = target: T7, cAMP-dependent protein kinase catalytic subunit PRKX (Homo sapiens); settings: at 1 µM
[20] = target: Rho-associated protein kinase 1 (Homo sapiens) (UniProt Q13464); settings: at 0.1 µM;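 further: values are mean percent inhibition of ROCK1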
Sequence of Rho-associated protein kinase 1 (Homo sapiens) (Q13464 2-1354 limits assumed): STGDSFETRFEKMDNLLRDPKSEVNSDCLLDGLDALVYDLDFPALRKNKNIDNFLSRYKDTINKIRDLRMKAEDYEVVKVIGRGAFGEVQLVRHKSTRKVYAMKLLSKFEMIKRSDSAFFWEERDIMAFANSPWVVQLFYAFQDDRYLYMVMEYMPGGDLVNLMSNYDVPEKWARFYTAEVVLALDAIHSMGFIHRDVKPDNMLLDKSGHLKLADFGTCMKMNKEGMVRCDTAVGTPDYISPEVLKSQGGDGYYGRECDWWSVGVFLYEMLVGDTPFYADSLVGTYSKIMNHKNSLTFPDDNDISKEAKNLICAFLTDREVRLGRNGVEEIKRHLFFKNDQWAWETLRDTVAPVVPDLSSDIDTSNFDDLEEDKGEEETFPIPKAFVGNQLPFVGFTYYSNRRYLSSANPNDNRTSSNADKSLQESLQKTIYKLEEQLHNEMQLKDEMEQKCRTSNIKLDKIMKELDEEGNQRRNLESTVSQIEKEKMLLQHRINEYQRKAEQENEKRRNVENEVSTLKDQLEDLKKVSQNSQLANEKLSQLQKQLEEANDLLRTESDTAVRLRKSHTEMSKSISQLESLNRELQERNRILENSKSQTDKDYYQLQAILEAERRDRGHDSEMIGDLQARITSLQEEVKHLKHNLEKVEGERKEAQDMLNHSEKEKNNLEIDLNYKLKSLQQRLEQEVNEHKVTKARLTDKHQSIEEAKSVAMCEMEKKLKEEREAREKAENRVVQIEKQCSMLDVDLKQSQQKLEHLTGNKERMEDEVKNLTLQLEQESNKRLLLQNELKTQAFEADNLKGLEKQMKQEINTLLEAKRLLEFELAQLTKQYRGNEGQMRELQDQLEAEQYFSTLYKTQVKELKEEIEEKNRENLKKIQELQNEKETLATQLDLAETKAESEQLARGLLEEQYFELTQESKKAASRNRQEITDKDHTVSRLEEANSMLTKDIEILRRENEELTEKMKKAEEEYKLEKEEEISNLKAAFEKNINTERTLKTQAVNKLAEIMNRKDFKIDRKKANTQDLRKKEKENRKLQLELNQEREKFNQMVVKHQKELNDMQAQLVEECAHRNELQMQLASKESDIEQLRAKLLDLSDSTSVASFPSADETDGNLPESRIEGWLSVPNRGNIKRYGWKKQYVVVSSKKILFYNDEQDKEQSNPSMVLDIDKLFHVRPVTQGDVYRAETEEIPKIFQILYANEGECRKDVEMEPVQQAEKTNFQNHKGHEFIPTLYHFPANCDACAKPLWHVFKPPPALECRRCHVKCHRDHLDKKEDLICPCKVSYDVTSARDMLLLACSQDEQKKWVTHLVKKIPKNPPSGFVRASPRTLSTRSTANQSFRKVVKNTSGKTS

Sequence of Protein kinase C theta type (Homo sapiens) (Q04759 whole entry, looked up): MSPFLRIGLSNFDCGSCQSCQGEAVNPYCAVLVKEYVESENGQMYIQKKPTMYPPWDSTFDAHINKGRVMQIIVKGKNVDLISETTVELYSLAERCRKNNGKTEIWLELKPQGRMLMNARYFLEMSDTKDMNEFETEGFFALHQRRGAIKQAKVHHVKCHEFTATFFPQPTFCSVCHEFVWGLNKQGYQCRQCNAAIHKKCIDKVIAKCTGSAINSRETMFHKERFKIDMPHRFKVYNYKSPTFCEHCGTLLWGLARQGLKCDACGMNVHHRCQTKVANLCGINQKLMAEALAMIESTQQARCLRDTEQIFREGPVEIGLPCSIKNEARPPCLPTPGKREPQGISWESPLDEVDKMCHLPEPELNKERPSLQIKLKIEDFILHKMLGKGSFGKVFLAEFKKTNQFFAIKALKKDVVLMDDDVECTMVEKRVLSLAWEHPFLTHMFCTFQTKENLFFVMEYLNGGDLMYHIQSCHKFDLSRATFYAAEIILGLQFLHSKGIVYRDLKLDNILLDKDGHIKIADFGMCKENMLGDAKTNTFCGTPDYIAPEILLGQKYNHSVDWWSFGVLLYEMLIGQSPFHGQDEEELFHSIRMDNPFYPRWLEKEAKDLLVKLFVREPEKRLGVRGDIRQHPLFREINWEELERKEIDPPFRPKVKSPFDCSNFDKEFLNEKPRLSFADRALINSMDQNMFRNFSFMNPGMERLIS
Sequence of Protein kinase C beta type (Homo sapiens) (P05771 2-671 limits assumed): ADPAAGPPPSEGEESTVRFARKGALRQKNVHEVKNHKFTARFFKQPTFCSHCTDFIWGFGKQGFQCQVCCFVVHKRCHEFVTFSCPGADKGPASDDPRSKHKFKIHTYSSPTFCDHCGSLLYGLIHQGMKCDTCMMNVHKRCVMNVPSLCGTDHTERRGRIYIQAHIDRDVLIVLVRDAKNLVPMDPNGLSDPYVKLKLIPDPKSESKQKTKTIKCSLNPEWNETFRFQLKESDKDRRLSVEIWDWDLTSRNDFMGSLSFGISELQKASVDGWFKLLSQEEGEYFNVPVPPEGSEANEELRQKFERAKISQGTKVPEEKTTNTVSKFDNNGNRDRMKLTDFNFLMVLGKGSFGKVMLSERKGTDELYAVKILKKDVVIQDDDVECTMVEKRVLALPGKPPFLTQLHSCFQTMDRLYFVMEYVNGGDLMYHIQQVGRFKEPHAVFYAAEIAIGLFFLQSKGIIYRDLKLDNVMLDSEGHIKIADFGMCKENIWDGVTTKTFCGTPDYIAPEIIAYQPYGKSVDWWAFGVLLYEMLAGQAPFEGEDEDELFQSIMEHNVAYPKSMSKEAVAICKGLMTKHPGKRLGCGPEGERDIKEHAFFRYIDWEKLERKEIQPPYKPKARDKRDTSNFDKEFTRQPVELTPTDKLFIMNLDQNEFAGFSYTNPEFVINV

| Structure (SMILES) | inhibition [1] | inhibition [2] | inhibition [3] | inhibition [4] | inhibition [5] | inhibition [6] | inhibition [7] | inhibition [8] | inhibition [9] | inhibition [10] | inhibition [11] | inhibition [12] | inhibition [13] | inhibition [14] | inhibition [15] | inhibition [16] | inhibition [17] | inhibition [18] | inhibition [19] | inhibition [20] |
| --- | --- | --- | --- | --- | --- | --- | --- | --- | --- | --- | --- | --- | --- | --- | --- | --- | --- | --- | --- | --- |
| CCn1c(-c2nonc2N)nc2cncc(C(=O)NCCNC)c21 | 35.3% | 9.63% | 40% | 8.91% | 39.2% | 21.1% | 61% | 5.32% | 8.53% | 5.41% | 5.38% | 5.66% | 6.85% | 36.2% | 70% | 61.7% | 73.8% | 18.4% | 63.9% | 71.8% |
| CC1=C(C(=O)Nc2ccc3[nH]ncc3c2)C(c2ccc(F)cc2)N=C(c2ccc(C(F)(F)F)nc2)N1 (stereo not given) | 3.28% | 1% | 1.59% | 1.3% | 1.01% | 4.27% | 0.68% | 2.04% | 3.26% | 2.6% | 2.33% | 3.1% | 2.8% | 7.52% | 42.2% | 4.96% | 31.1% | 3.93% | 23.6% | 31.3% |
| Nc1nonc1-c1nc2cnccc2n1C1CC1 | 16.4% and 14.8% | 1.95% and 3.2% | 14.8% and 15.6% | 8.24% and 7.85% | 38.7% and 40.1% | 7.25% and 6.7% | 31.2% and 31.3% | 4% and 0.29% | 22.3% and 23.2% | 4% and 0.3% | 18.3% and 17.4% | 5.14% and 1.26% | 21.9% and 19.9% | 13.6% and 15.4% | 50.7% and 56.1% | 36.7% and 40.2% | 65.8% and 69.3% | 3.44% and 4.71% | 23.7% and 26.4% | 43.6% and 46.2% |
